# Measurements reported in the supplement of paper PMC4466140.
# Tests used:
# Assay in all cases: SPOT peptide array binding signal intensity (averaged, normalized) (arbitrary units (background-subtracted, floor 0; scale differs between SH3 domains)); higher = stronger binding of the SH3 domain to the peptide
# AgAbp1 = target: AgAbp1
# Protocol: (§1)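 GST-tagged SH3 domains from S. cerevisiae (Sc), A. gossypii (Ag), C. albicans (Ca) and S. pombe (Sp) were incubated at 10 ug/ml overnight at 4 C on cellulose SPOT membranes carrying 292 synthetic 15-mer peptides mined from the S. cerevisiae proteome (cysteines replaced by serines). Binding was detected with anti-GST antibody, HRP secondary and chemiluminescence, quantified with Genespotter, and reported as normalized spot intensities averaged over biological replicates.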
# AgBbc1 = target: AgBbc1
# Protocol: as §1
# AgBem1-D1 = target: AgBem1-D1
# Protocol: as §1
# AgBzz1-D1 = target: AgBzz1-D1
# Protocol: as §1
# AgBzz1-D2 = target: AgBzz1-D2
# Protocol: as §1
# AgCyk3 = target: AgCyk3
# Protocol: as §1
# AgFus1 = target: AgFus1
# Protocol: as §1
# AgHof1 = target: AgHof1
# Protocol: as §1
# AgHse1 = target: AgHse1
# Protocol: as §1
# AgLsb1 = target: AgLsb1
# Protocol: as §1
# AgLsb4 = target: AgLsb4
# Protocol: as §1
# AgMyo5 = target: AgMyo5
# Protocol: as §1
# AgNbp2 = target: AgNbp2
# Protocol: as §1
# AgRvs167 = target: AgRvs167
# Protocol: as §1
# AgSho1 = target: AgSho1
# Protocol: as §1
# AgSla1-D1-D2 = target: AgSla1-D1-D2
# Protocol: as §1
# AgSla1-D3 = target: AgSla1-D3
# Protocol: as §1
# CaAbp1-D1 = target: CaAbp1-D1
# Protocol: as §1
# CaAbp1-D2 = target: CaAbp1-D2
# Protocol: as §1
# CaBbc1 = target: CaBbc1
# Protocol: as §1
# CaBem1-D1 = target: CaBem1-D1
# Protocol: as §1
# CaBzz1-D1 = target: CaBzz1-D1
# Protocol: as §1
# CaBzz1-D2 = target: CaBzz1-D2
# Protocol: as §1
# CaCyk3 = target: CaCyk3
# Protocol: as §1
# CaFus1 = target: CaFus1
# Protocol: as §1
# CaHof1 = target: CaHof1
# Protocol: as §1
# CaHse1 = target: CaHse1
# Protocol: as §1
# CaLsb1 = target: CaLsb1
# Protocol: as §1
# CaLsb4 = target: CaLsb4
# Protocol: as §1
# CaMyo5 = target: CaMyo5
# Protocol: as §1
# CaNbp2 = target: CaNbp2
# Protocol: as §1
# CaRvs167 = target: CaRvs167
# Protocol: as §1
# CaRvs167-3 = target: CaRvs167-3
# Protocol: as §1
# CaSho1 = target: CaSho1
# Protocol: as §1
# CaSla1-D1-D2 = target: CaSla1-D1-D2
# Protocol: as §1
# CaSla1-D3 = target: CaSla1-D3
# Protocol: as §1
# ScAbp1 = target: ScAbp1
# Protocol: as §1
# ScBbc1 = target: ScBbc1
# Protocol: as §1
# ScBem1-D1 = target: ScBem1-D1
# Protocol: as §1
# ScBzz1-D1 = target: ScBzz1-D1
# Protocol: as §1
# ScBzz1-D2 = target: ScBzz1-D2
# Protocol: as §1
# ScCyk3 = target: ScCyk3
# Protocol: as §1
# ScFus1 = target: ScFus1
# Protocol: as §1
# ScHof1 = target: ScHof1
# Protocol: as §1
# ScHse1 = target: ScHse1
# Protocol: as §1
# ScLsb1 = target: ScLsb1
# Protocol: as §1
# ScLsb2 = target: ScLsb2
# Protocol: as §1
# ScLsb3 = target: ScLsb3
# Protocol: as §1
# ScLsb4 = target: ScLsb4
# Protocol: as §1
# ScMyo3 = target: ScMyo3
# Protocol: as §1
# ScMyo5 = target: ScMyo5
# Protocol: as §1
# ScNbp2 = target: ScNbp2
# Protocol: as §1
# ScPex13 = target: ScPex13
# Protocol: as §1
# ScRvs167 = target: ScRvs167
# Protocol: as §1
# ScSho1 = target: ScSho1
# Protocol: as §1
# ScSla1-D1-D2 = target: ScSla1-D1-D2
# Protocol: as §1
# ScSla1-D3 = target: ScSla1-D3
# Protocol: as §1
# SpAbp1-D1 = target: SpAbp1-D1
# Protocol: as §1
# SpBbc1 = target: SpBbc1
# Protocol: as §1
# SpBzz1-D1 = target: SpBzz1-D1
# Protocol: as §1
# SpBzz1-D2 = target: SpBzz1-D2
# Protocol: as §1
# SpCyk3 = target: SpCyk3
# Protocol: as §1
# SpHof1 = target: SpHof1
# Protocol: as §1
# SpHof1-2 = target: SpHof1-2
# Protocol: as §1
# SpHof1-3 = target: SpHof1-3
# Protocol: as §1
# SpHse1 = target: SpHse1
# Protocol: as §1
# SpLsb1 = target: SpLsb1
# Protocol: as §1
# SpLsb4 = target: SpLsb4
# Protocol: as §1
# SpMyo1 = target: SpMyo1
# Protocol: as §1
# SpNbp2 = target: SpNbp2
# Protocol: as §1
# SpPex13 = target: SpPex13
# Protocol: as §1
# SpRvs167 = target: SpRvs167
# Protocol: as §1
# SpSla1-D1-D2 = target: SpSla1-D1-D2
# Protocol: as §1
# SpSla1-D3 = target: SpSla1-D3
# Protocol: as §1
binder,measurement,setting,value
KIRRSSLMIPNPQQF,SPOT peptide array binding signal intensity,AgAbp1,26.5
same,SPOT peptide array binding signal intensity,AgBbc1,56.5
same,SPOT peptide array binding signal intensity,AgBem1-D1,234
same,SPOT peptide array binding signal intensity,AgBzz1-D1,18.5
same,SPOT peptide array binding signal intensity,AgBzz1-D2,39
same,SPOT peptide array binding signal intensity,AgCyk3,≤ 0
same,SPOT peptide array binding signal intensity,AgFus1,88
same,SPOT peptide array binding signal intensity,AgHof1,56.8
same,SPOT peptide array binding signal intensity,AgHse1,138
same,SPOT peptide array binding signal intensity,AgLsb1,86.5
same,SPOT peptide array binding signal intensity,AgLsb4,14
same,SPOT peptide array binding signal intensity,AgMyo5,2
same,SPOT peptide array binding signal intensity,AgNbp2,15
same,SPOT peptide array binding signal intensity,AgRvs167,1.67
same,SPOT peptide array binding signal intensity,AgSho1,15.5
same,SPOT peptide array binding signal intensity,AgSla1-D1-D2,186
same,SPOT peptide array binding signal intensity,AgSla1-D3,3.5
same,SPOT peptide array binding signal intensity,CaAbp1-D1,316
same,SPOT peptide array binding signal intensity,CaAbp1-D2,153
same,SPOT peptide array binding signal intensity,CaBbc1,214
same,SPOT peptide array binding signal intensity,CaBem1-D1,65.5
same,SPOT peptide array binding signal intensity,CaBzz1-D1,195
same,SPOT peptide array binding signal intensity,CaBzz1-D2,206
same,SPOT peptide array binding signal intensity,CaCyk3,11
same,SPOT peptide array binding signal intensity,CaFus1,383
same,SPOT peptide array binding signal intensity,CaHof1,1
same,SPOT peptide array binding signal intensity,CaHse1,12.5
same,SPOT peptide array binding signal intensity,CaLsb1,4
same,SPOT peptide array binding signal intensity,CaLsb4,72.5
same,SPOT peptide array binding signal intensity,CaMyo5,20.5
same,SPOT peptide array binding signal intensity,CaNbp2,129
same,SPOT peptide array binding signal intensity,CaRvs167,42.3
same,SPOT peptide array binding signal intensity,CaRvs167-3,7.5
same,SPOT peptide array binding signal intensity,CaSho1,84.5
same,SPOT peptide array binding signal intensity,CaSla1-D1-D2,532
same,SPOT peptide array binding signal intensity,CaSla1-D3,352
same,SPOT peptide array binding signal intensity,ScAbp1,42
same,SPOT peptide array binding signal intensity,ScBbc1,22.2
same,SPOT peptide array binding signal intensity,ScBem1-D1,136
same,SPOT peptide array binding signal intensity,ScBzz1-D1,40
same,SPOT peptide array binding signal intensity,ScBzz1-D2,32
same,SPOT peptide array binding signal intensity,ScCyk3,24
same,SPOT peptide array binding signal intensity,ScFus1,68
same,SPOT peptide array binding signal intensity,ScHof1,≤ 0
same,SPOT peptide array binding signal intensity,ScHse1,388
same,SPOT peptide array binding signal intensity,ScLsb1,20.5
same,SPOT peptide array binding signal intensity,ScLsb2,1.5
same,SPOT peptide array binding signal intensity,ScLsb3,15.5
same,SPOT peptide array binding signal intensity,ScLsb4,≤ 0
same,SPOT peptide array binding signal intensity,ScMyo3,5
same,SPOT peptide array binding signal intensity,ScMyo5,7
same,SPOT peptide array binding signal intensity,ScNbp2,126
same,SPOT peptide array binding signal intensity,ScPex13,46
same,SPOT peptide array binding signal intensity,ScRvs167,40.2
same,SPOT peptide array binding signal intensity,ScSho1,304
same,SPOT peptide array binding signal intensity,ScSla1-D1-D2,526
same,SPOT peptide array binding signal intensity,ScSla1-D3,337
same,SPOT peptide array binding signal intensity,SpAbp1-D1,95
same,SPOT peptide array binding signal intensity,SpBbc1,3.5
same,SPOT peptide array binding signal intensity,SpBzz1-D1,311
same,SPOT peptide array binding signal intensity,SpBzz1-D2,≤ 0
same,SPOT peptide array binding signal intensity,SpCyk3,6
same,SPOT peptide array binding signal intensity,SpHof1,94.5
same,SPOT peptide array binding signal intensity,SpHof1-2,24
same,SPOT peptide array binding signal intensity,SpHof1-3,241
same,SPOT peptide array binding signal intensity,SpHse1,184
same,SPOT peptide array binding signal intensity,SpLsb1,5.5
same,SPOT peptide array binding signal intensity,SpLsb4,144
same,SPOT peptide array binding signal intensity,SpMyo1,9.5
same,SPOT peptide array binding signal intensity,SpNbp2,33
same,SPOT peptide array binding signal intensity,SpPex13,162
same,SPOT peptide array binding signal intensity,SpRvs167,17.3
same,SPOT peptide array binding signal intensity,SpSla1-D1-D2,8
same,SPOT peptide array binding signal intensity,SpSla1-D3,68
